Laboratory results published in PubChem BioAssay (Tox21).
Inconclusive results are not listed. Where a structure was tested more than once in an assay, its records may differ in their call. The source made the active and inactive calls. Calls follow the shape of the dose curve; as a rule, active = well fitted cell-killing curve with a large enough effect in the repeat runs; inconclusive = weak or mixed curves; inactive = no such curve, though single readings can be large or run the other way.

Experiment: qHTS assay to identify small molecule agonists of the peroxisome proliferator-activated receptor delta (PPARd) signaling pathway - cell viability counter screen (AID 743211); also: nearly all actives have a fitted effect of over 55% in size
Conditions: PPARd-bla HEK293H viability, CellTiter-Glo luminescence, 17 h; series mostly up to 62.6 µM; activity change, negative = cytotoxicity: at the top concentration
Outline: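 PPARd-bla HEK293H cells (3000/well) were pre-incubated 5 h at 37 C, then exposed to compound for 17 h at 37 C. After 2 h with LiveBLAzer substrate, CellTiter-Glo was added to the same wells; luminescence read after 30 min at room temperature.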
% is scaled to controls: 0 for no effect and ±100 for the full control effect; potency is read from the fitted curve at half-maximal effect.

Structure (SMILES) | activity change, negative = cytotoxicity | Potency
O=C(O)c1cc(O)c2c(c1)C(=O)c1cccc(O)c1C2=O | -9.09% [at 81.1 µM] (inactive) | –
Cc1cc(C2CCCCC2)n(O)c(=O)c1 | – | 5.31 µM (active)
CO[Si](CCCNc1ccccc1)(OC)OC | 6.69% (inactive) | –
CCCCCCOC(=O)c1ccc(O)cc1 | – | 38.9 µM (active) and inactive
COc1cc(-c2ccc(N=C=O)c(OC)c2)ccc1N=C=O | -0.0024% (inactive) | –
S=c1[nH]c2ccccc2s1 | -27.7% (inactive) | –
O=C(Oc1cccc2cccnc12)c1ccccc1 | – | 3.35 µM (active)
CCC(CN)=C(c1ccccc1)c1ccccc1 | – | 29.8 µM (active)
Clc1ccc(C(Cn2ccnc2)OCc2ccc(Sc3ccccc3)cc2)c(Cl)c1 (stereo unspecified) | – | 29.8 µM (active)
COc1cccc2c1C(=O)c1c(O)c3c(c(O)c1C2=O)C[C@@](O)(C(=O)CO)C[C@@H]3O[C@H]1C[C@H](N)[C@H](O[C@@H]2CCCCO2)[C@H](C)O1 | -24.9% (inactive) | –
O=C1c2c(O)ccc(Nc3ccc(CCO)cc3)c2C(=O)c2c([N+](=O)[O-])ccc(O)c21 | -17.2% (inactive) | –
CCCCCCCCCCCCCC[P+](CCCC)(CCCC)CCCC (tested in a mixture with another compound) | 1.06% [at 81.1 µM] (inactive) | –
Cc1cccc(N(C)C(=S)Oc2ccc3c(c2)C2CCC3C2)c1 (stereo unspecified) | -21.5% (inactive) | –
Nc1c(Cl)cc(Cl)cc1Cl | -2.82% (inactive) | –
[O-][n+]1ccccc1SSc1cccc[n+]1[O-] | – | 0.13 µM (active)
O=C1CCCCCN1SSN1CCCCCC1=O | -18.4% (inactive) | –
CN1CCN(CCC(=O)N2c3ccccc3Sc3ccc(C(F)(F)F)cc32)CC1 | – | 11.9 µM (active)
Cc1[nH]nc2c1N=C(c1ccccc1Cl)c1cc([N+](=O)[O-])ccc1N2 | – | 5.49 µM (active)

Structure (SMILES) | activity change, negative = cytotoxicity | Potency
Cc1nc(-c2ccc3c(c2)CCN(CCC2CCC(NC(=O)/C=C/c4ccc(F)cc4)CC2)CC3)no1 (stereo unspecified) | -9.98% [at 29.1 µM] (inactive) | –
Cc1cc(N)c(S(=O)(=O)O)cc1Cl | 5.81% [at 81.1 µM] (inactive) | –
O=C(Oc1ccccc1)c1ccccc1C(=O)Oc1ccccc1 | -27.6% (inactive) | –
O=C(O)c1c(Cl)cccc1Cl | 8.06% (inactive) | –
CC(C)n1nc(-c2cc3cc(O)ccc3[nH]2)c2c(N)ncnc21 | – | 13.3 µM (active)
COC(=O)C1=C(C)NC(C)=C(C(=O)OCCc2ccc(N3CCN(C(c4ccccc4)c4ccccc4)CC3)cc2)C1c1cccc([N+](=O)[O-])c1 (stereo unspecified) | 5.25% (inactive) | –
Fc1ccc([C@@H]2CCNC[C@H]2COc2ccc3c(c2)OCO3)cc1 | – | 13.3 µM (active)
c1ccc(CSCc2ccccc2)cc1 | 0% (inactive) | –
CC1(C)CCC(C)(C)c2cc(C(=O)Nc3ccc(C(=O)O)cc3)ccc21 | -17.4% (inactive) | –
CCC(C)(C)C1CCCCC1OC(C)=O (stereo unspecified) | -9.5% (inactive) | –
CCC(N)(CO)CO | 17.2% [at 81.1 µM] (inactive) | –
CCCCCCCCOC(=O)c1ccc(O)cc1 | – | 48.8 µM (active)
CC1=C(/C=C/C(C)=C/C=C/C(C)=C/C=O)C(C)(C)CCC1 | – | 12.2 µM (active)
C=C(C)C(=O)OCC[N+](C)(C)C | -0.0635% (inactive) | –
Cc1cccc(CN2CCN(C(c3ccccc3)c3ccc(Cl)cc3)CC2)c1 (stereo unspecified) | – | 26.6 µM (active)
Cn1cc(C(=O)[C@@H]2CCc3nc[nH]c3C2)c2ccccc21 | -19.7% (inactive) | –
O=C(c1ccc(O)cc1O)c1ccc(O)cc1O | – | inactive
CC(C)(C)NC(=O)[C@@H]1C[C@@H]2CCCC[C@@H]2CN1C[C@@H](O)[C@H](Cc1ccccc1)NC(=O)[C@H](CC(N)=O)NC(=O)c1ccc2ccccc2n1 | – | 35.1 µM (active)
